The values that follow come from PubChem BioAssay AID371 (SRMLSC, 2006).

Screen size: about 3,300 compounds; about 280 (8.5%) were called active.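 Rule for the calls: active = mean growth inhibition over the two runs of 50% or more; inactive = mean growth inhibition under 50%.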 The sample as a whole holds a higher share of actives than the screen did.

A short description of the assay: A549 NSCLC cell proliferation inhibitors – ATP luminescence, human non-small cell lung line, primary screen (AID 371).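 Note: compound exposure lasted 72 h before the ATP read; 0% = untreated cell signal and 100% = no luminescence left.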 The settings on record: at 10 µM, hits give high values.
Turning to `O=C(Nc1ccncc1)c1c(O)c2ccccc2n(Cc2ccccc2)c1=O`, the growth inhibition was 68.1% (active).

As for `O=c1[nH]c(=O)n(Cc2ccco2)c(O)c1C=NCc1ccc2c(c1)OCO2`, the growth inhibition is 18.1% (inactive).

With `CCCCNC(=O)Nc1ccc(C(O)(C(=O)OC)C(F)(F)F)cc1` (stereo not given), the growth inhibition was -4.53% (inactive).

As for `C=CCC1(CN2CCCCCC2=O)C(=O)NC(=O)NC1=O`, the growth inhibition is 2.99% (inactive).

`O=c1[nH]c(O)c(C=NC2CCN(Cc3ccccc3)CC2)c(=O)[nH]1`: the growth inhibition was 6% (inactive).

Turning to `O=C1C2CCN(CC2)[C@@H]1Cc1ccc2ccccc2c1O`, the growth inhibition is 7.73% (inactive).

As to `O=C(COc1ccc2ccccc2c1)N1CCN(C2CCN(Cc3ccccc3)CC2)CC1`, the growth inhibition is 36.9% (inactive).

For `CCC(=NCCOc1ccc(Cl)cc1)c1c(O)n(C)c(=O)n(C)c1=O`, the growth inhibition was 55.2% (active).

Regarding `O=C1c2ccccc2C(=O)N1Cc1nc2ccccc2c(=O)n1-c1cccnc1`, the growth inhibition was -0.22% (inactive).

`CCCCCCn1c(O)c(C(C)=NC)c(=O)[nH]c1=O`: the growth inhibition was 8.94% (inactive).

For the compound `O=C(O)CCCc1ccc(N(CCCl)CCCl)cc1`, the growth inhibition is 50.8% (active).

As to `C[C@H]1CCCC(=O)CCCCCc2cc(O)cc(O)c2C(=O)O1`, the growth inhibition was 52.1% (active).

Regarding `CN1CCc2c(c(N3CCCCC3)nc3n[nH]c(N)c23)C1`, the growth inhibition was 0.74% (inactive).

`COc1ccc(C2SCC(=O)Nc3c2c(=O)[nH]n3C2CCCCCC2)cc1` (stereo not given): the growth inhibition was 25.3% (inactive).

Consider `CCCC12CN3CN(C1)CC(CCC)(C3)C2O` (stereo not given), for which the growth inhibition was -0.83% (inactive).

For `CC1CCC(C(C)C)C(OP(N)(=O)c2ccccc2)C1` (stereo not given), the growth inhibition is 16.9% (inactive).

`CC(C)[C@@]1(NC(=O)[C@@H]2C=C3c4cccc5[nH]cc(c45)C[C@H]3N(C)C2)O[C@@]2(O)[C@@H]3CCCN3C(=O)[C@H](Cc3ccccc3)N2C1=O`: the growth inhibition was 35.2% (inactive).

For `CCN(CC)CCN=Cc1c(O)n(CCc2ccccc2)c(=O)[nH]c1=O`, the growth inhibition is 2.4% (inactive).

Consider `CC(C)[C@H]1C(=O)N2CCC[C@H]2[C@]2(O)O[C@](NC(=O)[C@@H]3C=C4c5cccc6[nH]cc(c56)C[C@H]4N(C)C3)(C(C)C)C(=O)N12`, for which the growth inhibition is 37.3% (inactive).

Take `CCCCOCCCn1c(N)c(C(=O)OCCOC)c2nc3ccccc3nc21`: the growth inhibition was 23.4% (inactive).

As to `Nc1c(C(=O)NCc2ccco2)c2nc3ccccc3nc2n1CCN1CCCCC1`, the growth inhibition was 91.8% (active).

As for `Cc1c2ccncc2c(C)c2c1[nH]c1ccccc12`, the growth inhibition was 95% (active).

For the compound `O=c1[nH]c(=O)n(Cc2ccccc2)c(O)c1C=NCCN1CCNCC1`, the growth inhibition is 4.69% (inactive).

In the case of `Clc1ccc(CSC(Cn2ccnc2)c2ccc(Cl)cc2Cl)cc1` (stereo not given), the growth inhibition is 93.2% (active).

As to `O=c1c(C=NCCN2CCNCC2)c(O)n(C2CCCCC2)c(=O)n1C1CCCCC1`, the growth inhibition is 82.3% (active).

As to `CN1CCC(OC(=O)C2c3ccccc3Oc3ccccc32)CC1`, the growth inhibition was 13% (inactive).

Take `CCCCC1(CN2CCCC2=O)C(=O)NC(=O)NC1=O`: the growth inhibition was 3.02% (inactive).

On to `CCOc1ccccc1-n1c(O)c(C=Nc2ccc(N(CC)CC)cc2)c(=O)[nH]c1=O`, for which the growth inhibition is 45.4% (inactive).

Turning to `CCOC(C(=O)OCC(O)CN(CC)CC)(c1ccccc1)c1ccccc1` (stereo not given), the growth inhibition is 15.7% (inactive).

Consider `CC(=O)OC1(c2ccc(C)cc2)CN2CCC1c1ccccc12` (stereo not given), for which the growth inhibition is 6.24% (inactive).

Turning to `CCCCCCn1c(O)c(C=NCCN2CCCCC2)c(=O)[nH]c1=O`, the growth inhibition is -5.08% (inactive).

Turning to `Nc1c(C(=O)NCc2ccco2)c2nc3ccccc3nc2n1Cc1ccc(F)cc1`, the growth inhibition was 86.7% (active).

Consider `COc1ccc(Cn2c(O)c(C=NCCCn3ccnc3)c(=O)[nH]c2=O)cc1`, for which the growth inhibition is -7.41% (inactive).

As for `CCCCSP1(=S)NCCCN1`, the growth inhibition was 2.57% (inactive).

On to `Cc1c(N=Cc2c(O)n(CCc3ccccc3)c(=O)[nH]c2=O)c(=O)n(-c2ccccc2)n1C`, for which the growth inhibition is 79.2% (active).

`CCOc1ccc(-n2c(O)c(C=Nc3ccc(N(CC)CC)cc3)c(=O)[nH]c2=O)cc1`: the growth inhibition is 9.98% (inactive).

As for `CC1(C)NCCN2C(=O)CSC21` (stereo not given), the growth inhibition is -1.76% (inactive).

With `OC1(c2ccc(F)cc2)CCNC1` (stereo not given), the growth inhibition was -3.04% (inactive).

As for `COc1cccc(-n2c(C)nc3ccccc3c2=O)c1`, the growth inhibition was 9.28% (inactive).

Consider `OC(c1ccc(F)cc1)C(c1ccccc1)N1CCOCC1` (stereo not given), for which the growth inhibition was 7.16% (inactive).

As to `CCCCOCCCn1c(N)c(C(=O)OC(C)COC)c2nc3ccccc3nc21` (stereo not given), the growth inhibition is 36.6% (inactive).

With `CC(C)OC(=O)c1c(N)n(Cc2ccco2)c2nc3ccccc3nc12`, the growth inhibition was 18.6% (inactive).

For `COCC(C)OC(=O)c1c(N)n(Cc2ccco2)c2nc3ccccc3nc12` (stereo not given), the growth inhibition is 14% (inactive).

For `c1ccc2c(c1)[nH]c1cnccc12`, the growth inhibition was -5.8% (inactive).

On to `O=C(c1ccco1)C12CN3CN(CN(C3)C1)C2`, for which the growth inhibition is -3.02% (inactive).

Consider `CCC(=NCCN1CCCCC1)c1c(O)n(C)c(=O)n(C)c1=O`, for which the growth inhibition was -4.37% (inactive).

As to `COc1cc2[nH]c(=O)n(-c3cccc(Cl)c3)c(=O)c2cc1OC`, the growth inhibition is 3.67% (inactive).

On to `CCCN(CC#CCO)CCC`, for which the growth inhibition was 0.1% (inactive).

In the case of `O=c1[nH]c(=O)n(CCc2ccccc2)c(O)c1C=NCCN1CCNCC1`, the growth inhibition is -7.13% (inactive).

On to `COc1cccc(CN2CCN(C(=O)COc3ccc4ccccc4c3)CC2)c1`, for which the growth inhibition is 33.9% (inactive).

`COc1ccc(C(=O)CN2CCOCC2)cc1F`: the growth inhibition is 16% (inactive).

As to `CCOCCN1CCC(OC(C)=O)C(C)C1` (stereo not given), the growth inhibition was 1.45% (inactive).

As to `OCCOCC#CCN1CCOCC1`, the growth inhibition is 0.81% (inactive).

With `CCN(CC)c1ccc(N=Cc2c(O)n(-c3ccccc3C)c(=O)[nH]c2=O)cc1`, the growth inhibition is 29.6% (inactive).

With `CN(C)CCOC(=O)c1cn(Cc2ccccc2)c2ccccc12`, the growth inhibition is 61.2% (active).

As to `O=c1[nH]c(=O)n(Cc2ccco2)c(O)c1C=NCCN1CCOCC1`, the growth inhibition was 0.93% (inactive).

Turning to `O=P(c1ccccc1)(c1ccccc1)N1CCCCC1`, the growth inhibition is 8.66% (inactive).

Regarding `CCOc1ccc(Cc2c(O)[nH]c(=O)[nH]c2=O)cc1`, the growth inhibition is -5.3% (inactive).

Regarding `Cc1c(N=Cc2c(O)n(CCc3ccc(F)cc3)c(=O)[nH]c2=O)c(=O)n(-c2ccccc2)n1C`, the growth inhibition was 12.3% (inactive).

For `CCCCCCn1c(O)c(C=Nc2c(C)n(C)n(-c3ccccc3)c2=O)c(=O)[nH]c1=O`, the growth inhibition was 6.23% (inactive).

As to `Cc1ccc2c(c1)[C@@H]1CN(C)CC[C@@H]1N2C(=O)Nc1cccc(C(F)(F)F)c1`, the growth inhibition was 83% (active).

As to `COCCOC(=O)c1c(N)n(Cc2ccco2)c2nc3ccccc3nc12`, the growth inhibition was 12.9% (inactive).

Turning to `O=c1[nH]c(=O)n(-c2cccc(Cl)c2)c(O)c1C=NCCN1CCCCC1`, the growth inhibition was 4.68% (inactive).

Take `Cn1c(O)c(C=NCCCNC2CCCCC2)c(=O)n(C)c1=O`: the growth inhibition was 0.52% (inactive).

With `O=c1[nH]c(=O)n(Cc2ccccc2)c(O)c1C=NCCN1CCOCC1`, the growth inhibition was -6.38% (inactive).

In the case of `C=CCn1c(O)c(C=NCCN(C)C)c(=O)[nH]c1=O`, the growth inhibition was 2.68% (inactive).

As for `Clc1ccc(COC(Cn2ccnc2)c2ccc(Cl)cc2Cl)cc1` (stereo not given), the growth inhibition is 91.6% (active).

For `CC(=O)C1(c2ccccc2)CCNCC1`, the growth inhibition was 2.01% (inactive).

Regarding `C[C@H]1CCC/C=C/C2C[C@H](O)CC2[C@H](O)/C=C/C(=O)O1` (stereo not given in full), the growth inhibition was 76% (active).

On to `O=C(CCCN1CCC2(CC1)C(=O)NCN2c1ccccc1)c1ccc(F)cc1`, for which the growth inhibition was 54.1% (active).

For `O=c1[nH]c(=O)n(C2CCCCC2)c(O)c1C=NCCCn1ccnc1`, the growth inhibition is 3.81% (inactive).

Consider `CCCCSP1(=S)NCCCO1` (stereo not given), for which the growth inhibition was 19.6% (inactive).

Consider `CC(C)[C@@]1(NC(=O)[C@@H]2C[C@@H]3c4cccc5[nH]cc(c45)C[C@H]3N(C)C2)O[C@@]2(O)[C@@H]3CCCN3C(=O)[C@H](Cc3ccccc3)N2C1=O`, for which the growth inhibition was 85.1% (active).

For `CNCCc1nc(N)n[nH]1`, the growth inhibition is 1.61% (inactive).

For `C[C@@]1(CO)[C@H](O)CC[C@@]2(C)[C@H]1CC[C@H]1C[C@@H]3C[C@@]12CC[C@]3(O)CO`, the growth inhibition was 69.6% (active).

Take `C=CCn1c(O)c(C=Nc2ccc(N(CC)CC)cc2)c(=O)[nH]c1=O`: the growth inhibition is 4.7% (inactive).

For `Clc1ccc(COC(Cn2ccnc2)c2ccc(Cl)cc2Cl)c(Cl)c1` (stereo not given), the growth inhibition was 92.5% (active).

As for `Cc1c(N=Cc2c(O)n(Cc3ccco3)c(=O)[nH]c2=O)c(=O)n(-c2ccccc2)n1C`, the growth inhibition was -0.44% (inactive).

Regarding `CC(=NCCO)c1c(O)n(C)c(=O)n(C)c1=O`, the growth inhibition was -4.52% (inactive).

In the case of `CCOc1ccccc1-n1c(O)c(C=Nc2c(C)n(C)n(-c3ccccc3)c2=O)c(=O)[nH]c1=O`, the growth inhibition is 0.12% (inactive).

Turning to `CN1CCc2nc(SCC(=O)OC(C)(C)C)c(C#N)cc2C1`, the growth inhibition was 25.1% (inactive).

Consider `OC(Cc1ccccc1)(c1ccccc1)C1CN2CCC1CC2` (stereo not given), for which the growth inhibition was 34.4% (inactive).

In the case of `COCCOC(=O)C1=C(N)Oc2c(c(=O)oc3ccccc23)[C@@]12C(=O)Nc1ccccc12`, the growth inhibition is -4.66% (inactive).

On to `CC1=C(C(=O)OC(C)C)[C@]2(C(=O)N(CC(N)=O)c3ccccc32)C(C#N)=C(N)O1`, for which the growth inhibition was 5.06% (inactive).

For `CC(C)(C)OC(=O)c1c(N)n(Cc2ccco2)c2nc3ccccc3nc12`, the growth inhibition is 56.9% (active).

On to `CCCCNC(=O)Nc1ccc(C(O)(C(=O)OCC)C(F)(F)F)cc1` (stereo not given), for which the growth inhibition is -3.41% (inactive).

Consider `CCCc1nc2ccccc2c(=O)n1-c1ccccc1OC`, for which the growth inhibition was -0.02% (inactive).

For the compound `CCOC(=O)c1cc(C)n(CCc2cnc[nH]2)c1C`, the growth inhibition is 9.02% (inactive).

In the case of `O=c1[nH]c(=O)n(CCc2ccccc2)c(O)c1C=NCCCn1ccnc1`, the growth inhibition was -3.73% (inactive).

For `CC1CN=C(Nc2ccc(N(C)C)cc2)S1` (stereo not given), the growth inhibition was 0.47% (inactive).

As for `CCN(CC)CCCC(C)N=C(c1ccccc1)c1c(O)n(C)c(=O)n(C)c1=O` (stereo not given), the growth inhibition is 7.06% (inactive).

With `Cn1c(O)c(C(=O)c2ccccc2Cl)c(=O)n(C)c1=O`, the growth inhibition was 2.11% (inactive).

`c1ccc(Cn2ccnc2)cc1`: the growth inhibition was 8.97% (inactive).

With `CCN(CC)CCCNC(=O)c1c(O)c2ccccc2n(Cc2ccccc2)c1=O`, the growth inhibition is 91.6% (active).

Regarding `COc1ccc2[nH]cc(CCN(C)C)c2c1`, the growth inhibition is 1.86% (inactive).
